Experimental data published in PubChem BioAssay (NCATS).
Several values for one entry are separate records, joined by “and”; a condition that tells them apart may be missing. Equal entries are not always repeated. Records with an inconclusive call do not appear. Activity calls are given as the source filed them. Calls come from the whole dose curve; as a rule, active = well fitted curve in the direction sought with a large enough effect; inconclusive = small, poorly fitted or top-dose-only effect, or another doubt; inactive = no such curve, though single readings can be large; an effect the other way counts as inactive or inconclusive.

How the values were obtained:
[1] = Viability qHTS for spleen associated tyrosine kinase inhibitor (SYKi) naive MV4-11 cells (AID 1963823); note: nearly all actives have a fitted effect of over 40% in size
In short: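 Luminescence from CellTiter-Glo, developed 10 min at room temperature, gave viability of MV4-11 cells never exposed to SYK inhibitor. Cells (500/well) had been incubated with compounds for 72 hr under standard culture conditions.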

[2] = Viability qHTS for spleen associated tyrosine kinase inhibitor (SYKi) drug resistant MV4-11 cells (AID 1963824); note: nearly all actives have a fitted effect of over 35% in size
In short: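 SYK-inhibitor-resistant MV4-11 AML cells were seeded at 500 per well onto compound and cultured 72 hours (37 °C, 5% CO2). CellTiter-Glo was then added, and after 10 min at room temperature, luminescence gave viability.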

[3] = Cellular viability qHTS for adrenocortical cancer (ACC) cell line NCI-H295R (AID 1963990); note: nearly all actives have a fitted effect of over 60% in size;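 for activity change, negative = viability loss: 0% = DMSO only wells and -100% = full killing with cytotoxic reference compound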
In short: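 IC50 and maximal efficacy derive from four-parameter logistic modelling of titration curves, with reads scaled between DMSO-only wells (0%) and doxorubicin hydrochloride (100% inhibition). Compounds spanned up to 46 uM over 48 h.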
Potency is the fitted concentration of half-maximal effect.

Compound	Potency [1]	Potency [2]	Potency [3]	viability (% of control) [1]	viability, % of control [2]	activity change, negative = viability loss [3]
O=C(CO)[C@@H](O)[C@H](O)[C@@H](O)CO	inactive	inactive	inactive	–	–	–
COC(=O)c1ccc([C@H]2c3[nH]c4ccccc4c3C[C@H](C(=O)OC)N2C(=O)CCl)cc1	0.235 µM (active)	0.525 µM (active)	0.0891 µM (active)	–	–	–
CC(C)Oc1ccc(-c2nc(-c3cccc4c3CC[C@@H]4NCCO)no2)cc1C#N	11.8 µM (active)	11.8 µM (active)	28.2 µM (active)	–	–	–
COC(=O)/C=C/C(=O)OC	inactive	inactive	inactive	–	–	–
Cc1ccc(NS(=O)(=O)c2cccc(C#N)c2)c2[nH]cc(C#N)c12	0.166 µM (active)	0.235 µM (active)	0.112 µM (active)	–	–	–
Cc1sc2c(c1C)C(c1ccc(Cl)cc1)=N[C@@H](CC(=O)Nc1ccc(OCCOCCOCCOCCNc3cccc4c3C(=O)N(C3CCC(=O)NC3=O)C4=O)cc1)c1nnc(C)n1-2 (some centres not stated)	inactive	0.0166 µM (active)	3.98 µM (active)	–	–	–
NCC[C@H](O)C(=O)N[C@@H]1C[C@H](N)[C@@H](O[C@H]2O[C@H](CN)[C@@H](O)[C@H](O)[C@@H]2O)[C@H](O)[C@@H]1O[C@H]1O[C@H](CO)[C@@H](O)[C@H](N)[C@@H]1O	–	–	–	113% [at 0.588 µM] (inactive)	95% [at 0.588 µM] (inactive)	7.11% [at 0.587 µM] (inactive)
CCCCCCCCCCCCCCCCOCCCOP(=O)(O)COC(CO)Cn1ccc(N)nc1=O (configuration not stated)	2.59 µM (active)	3.26 µM (active)	inactive	–	–	–
C=CC[C@@H]1/C=C(\C)C[C@H](C)C[C@H](OC)[C@H]2O[C@@](O)(C(=O)C(=O)N3CCCC[C@H]3C(=O)O[C@H](/C(C)=C/[C@@H]3CC[C@@H](O)[C@H](OC)C3)[C@H](C)[C@@H](O)CC1=O)[C@H](C)C[C@@H]2OC	18.6 µM (active)	14.8 µM (active)	inactive	–	–	–
CCCCNC(=O)NS(=O)(=O)c1ccc(C)cc1	inactive	inactive	inactive	–	–	–
CCN1/C(=C/C=C/c2sc3ccccc3[n+]2CC)Sc2ccccc21	0.0184 µM (active)	0.058 µM (active)	10 µM (active)	–	–	–
C/C=C/C/C=C/CCC(=O)[C@H]1O[C@H]1C(N)=O	8.33 µM (active)	6.61 µM (active)	20 µM (active)	–	–	–
CN1CCCN(C(c2ccccc2)c2ccc(Cl)cc2)CC1 (configuration not stated)	21.1 µM (active)	16.8 µM (active)	23.1 µM (active)	–	–	–
CC(C)(O)c1ccccc1CC[C@@H](SCC1(CC(=O)O)CC1)c1cccc(/C=C/c2ccc3ccc(Cl)cc3n2)c1	inactive	inactive	inactive	–	–	–
CNCC[C@H](Oc1cccc2ccccc12)c1cccs1	18.8 µM (active)	26.6 µM (active)	18.4 µM (active)	–	–	–
CCN(CC)CCNC(=O)c1c(C)[nH]c(/C=C2/C(=O)Nc3ccc(-c4csc(-c5ccccc5)n4)cc32)c1C	0.468 µM (active)	1.32 µM (active)	3.55 µM (active)	–	–	–
CN1CCN(Cc2ccc(Nc3ncc(Cl)c(Nc4ccccc4S(=O)(=O)N(C)C)n3)cc2)CC1	0.006 µM (active)	0.0096 µM (active)	0.237 µM (active)	–	–	–
Cc1ccc(Nc2ncc3c(n2)N(C)C(=O)N(c2cc(NC(=O)c4cccc(C(F)(F)F)c4)ccc2C)C3)cn1	0.0148 µM (active)	0.013 µM (active)	inactive	–	–	–
Cn1ncc2cc(-c3cnc(N)c(Cl)c3N3CCC4(CCNC4=O)CC3)ccc21	2.31 µM (active) and 1.48 µM (active)	2.59 µM (active) and 2.95 µM (active)	inactive	–	–	–
CC(C)[N+](C)(C)CC(O)COc1cccc2ccccc12 (configuration not stated)	inactive	inactive	inactive	–	–	–
Nc1ccc(C(=O)NCC(=O)O)cc1	inactive	inactive	inactive	–	–	–
C=CC(=O)N1CCC(Oc2cc3c(Nc4ccc(Cl)c(Cl)c4F)ncnc3cc2OC)CC1	1.03 µM (active)	4.68 µM (active)	25.1 µM (active)	–	–	–
CN(C)/C(N)=N/C(=N)N	inactive	inactive	inactive	–	–	–
N#Cc1ccc(-c2c(-c3ncn[nH]3)sc(N3CCOCC3)c2C#N)c(F)c1	3.26 µM (active) and 3.32 µM (active)	2.06 µM (active) and 5.9 µM (active)	4.47 µM (active)	–	–	–
C=CC(=O)Nc1cccc(C)c1Nc1ncc2cc(-c3c(Cl)c(OC)cc(OC)c3Cl)ccc2n1	1.03 µM (active)	1.46 µM (active)	3.55 µM (active)	–	–	–
CN1CCCC(CC2c3ccccc3Sc3ccccc32)C1 (configuration not stated)	18.8 µM (active)	16.8 µM (active)	18.4 µM (active)	–	–	–
CCCCCCCCCCOCC(O)CN (configuration not stated)	23.7 µM (active)	26.6 µM (active)	18.4 µM (active)	–	–	–
N#C/C(=C\c1ccc(O)c(O)c1)C(=O)NCc1ccccc1	13.2 µM (active)	9.2 µM (active) and 16.6 µM (active)	inactive	–	–	–
OC(c1ccc(-c2ccc(CN3CCN(Cc4ccncc4)CC3)cc2)c(F)c1)(C(F)(F)F)C(F)(F)F	4.17 µM (active)	5.9 µM (active)	inactive	–	–	–
